ALR inh – inhibitors of human ALR sulfhydryl oxidase, primary screen, biochemical, H2O2 detection, HRP-luminol luminescence, single point | FAD-linked sulfhydryl oxidase ALR (Homo sapiens), P55789 | purified ALR, DTT oxidation | inhibition, % (no concentration beside the values) | hit rate 3.8% among 290,000 | AID 485317, 2010;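 active = mean replicate inhibition above about 79%, with every replicate also reaching it, limit read from the data; inconclusive = only one of the two criteria met; inactive = mean below limit and not every replicate reaching it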
Target sequence (P55789 whole entry, looked up): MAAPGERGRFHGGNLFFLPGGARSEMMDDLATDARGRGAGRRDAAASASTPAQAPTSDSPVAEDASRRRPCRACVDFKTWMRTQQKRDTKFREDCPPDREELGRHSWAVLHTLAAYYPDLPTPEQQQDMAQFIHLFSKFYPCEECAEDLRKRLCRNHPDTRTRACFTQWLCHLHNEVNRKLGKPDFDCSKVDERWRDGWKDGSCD
A3A deaminase – APOBEC3A ssDNA deaminase inhibitors, primary screen, selectivity assay for APOBEC3G inhibitor project, biochemical, FAM/TAMRA oligo cleavage fluorescence | recombinant A3A, FAM/TAMRA ssDNA deamination fluorescence | AID 493011, 2011 | inhibition, % at 20 µM | hit rate 0.41% among 330,000;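 active = at least 40% inhibition at 20 µM here, with at most 30% in a related deaminase screen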;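 also: plate controls were A3A with DMSO for no effect and wells lacking A3A enzyme for full effect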
Target sequence (P31941 whole entry, looked up): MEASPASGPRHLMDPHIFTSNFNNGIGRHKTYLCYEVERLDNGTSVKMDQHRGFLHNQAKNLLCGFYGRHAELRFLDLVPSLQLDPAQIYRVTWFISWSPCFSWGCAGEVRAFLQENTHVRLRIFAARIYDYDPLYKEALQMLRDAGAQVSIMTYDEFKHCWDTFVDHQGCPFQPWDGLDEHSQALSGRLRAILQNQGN
PHOSPHO1 block – PubChem AID 1565; Phosphoethanolamine/phosphocholine phosphatase (Homo sapiens), Q8TCT1; recombinant PHOSPHO1, absorbance phosphatase assay; inhibition, % at 13.3 µM; hit rate 1.1% among 290,000; in the data active = inhibition above about 60%
aDG glyco act – activators of alpha-DG glycosylation, primary screen, uHTS, Pro5-aDG cells, AlphaScreen; alpha-DG glycosylation AlphaScreen (IIH6); 0% Pro5, 100% B10-LARGE cell signal; activation, % at 10 µM; hit rate 0.22% among 360,000; AID 624168, 2012;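 active = activation of at least 8% versus controls, or a plate z-score of at least 8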;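 also: Pro5 are CHO cells carrying HIG-tagged alpha-DG that lacks glycosylation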
APOBEC3G inh – APOBEC3G DNA deaminase inhibitors, primary screen, biochemical, fluorescence, single-stranded DNA substrate, uHTS; DNA dC->dU-editing enzyme APOBEC-3G (Homo sapiens), Q9HC16; recombinant A3G, ssDNA deamination FAM/TAMRA fluorescence; inhibition, % at 20 µM; hit rate 0.28% among 330,000;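 active = inhibition of at least 40% at 20 µM, with no more than 30% in the related APOBEC3A deaminase screen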;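 also: plate controls were DMSO wells with A3G for no effect and wells lacking A3G enzyme for full effect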
rCAG binder – binders of r(CAG) RNA repeats, primary screen, biochemical, fluorescence; r(CAG) RNA repeat, TO-PRO-1 dye displacement fluorescence; inhibition, % at 3 µM; hit rate 1.3% among 370,000; AID 651821, 2012;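 active = inhibition above the plate cutoff, the mean of all test compounds on that plate plus 3 SD, cut at about 35% in these data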;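 also: 0% = DMSO alone and 100% = 100 µM mitoxantrone as full dye displacement; higher means more dye released from RNA so lower well fluorescence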
rCAG binder conf – small molecules binding CAG repeat RNA – biochemical, fluorescence, confirmation; shares compounds with rCAG binder; AID 652065, 2013; r(CAG) RNA repeat, TO-PRO-1 dye displacement fluorescence; hit rate 70% among 4,300; inhibition, % at 3 µM;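 active = inhibition above a per-plate cutoff, the mean inhibition of sample wells plus 3 SD, cut at about 35% in these data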;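 also: loss of TO-PRO-1 fluorescence as compound displaces dye from 1x1 AA loop RNA; 0% = DMSO only wells and 100% = 100 µM mitoxantrone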
dCAG dye counter – displacement of TO-PRO-1 from CAG DNA duplex, counter-screen for rCAG RNA repeat binder project, biochemical, fluorescence, TO-PRO-1 dye, d(CAG) DNA oligo; d(CAG) DNA oligo TO-PRO-1 dye displacement; shares compounds with rCAG binder; inhibition, % at 3 µM; hit rate 94% among 4,300; AID 652068, 2013;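 active = inhibition above its plate's cutoff, the mean test-well inhibition plus 3 SD, cut at about 4.8% in these data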;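 also: 0% = DNA dye mix with DMSO and 100% = 100 µM mitoxantrone; hits displace the dye from DNA and so lower well fluorescence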
DNA CAG DR – inhibitors of DNA CAG/GTC TO-PRO-1 complex, dose response, counter-screen for rCAG RNA repeat binder project, biochemical, fluorescence, TO-PRO-1 dye; shares compounds with rCAG binder; DNA CAG/GTC duplex TO-PRO-1 dye displacement fluorescence; IC50, µM; hit rate 20% among 250; in the data active = IC50 below about 10 µM
Active calls of the source: *. An excerpt weighted towards active compounds, which were near 5.4% of everything screened.

Cc1c(CC(=O)N[C@@H](C)C(=O)O)c(=O)oc2c(C)c3occ(-c4ccccc4)c3cc12 was read as ALR inh 50.1, A3A deaminase 1.6, PHOSPHO1 block 46.3, aDG glyco act -0.2, APOBEC3G inh -2.6, rCAG binder 38.1*, rCAG binder conf 49.9* and dCAG dye counter 15.0*.
Screening CC(C)CC(C(=O)Nc1oc(-c2ccccc2)c(-c2ccccc2)c1C#N)N1C(=O)c2ccccc2C1=O (configuration not stated) returned ALR inh -3.3, A3A deaminase -3.7, PHOSPHO1 block -19.8, aDG glyco act 0.2, APOBEC3G inh -3.7, rCAG binder 50.7*, rCAG binder conf 39.1* and dCAG dye counter 19.3*.
`CSc1nc(O)c(C(c2ccc(F)cc2)c2c(O)nc(SC)[nH]c2=O)c(=O)[nH]1` gave ALR inh 3.3, A3A deaminase -1.7, aDG glyco act 0.0, APOBEC3G inh -3.4 and rCAG binder -0.5.
Cc1csc(SCC(=O)Nc2nc3ccccc3s2)n1 was read as ALR inh -5.4, A3A deaminase -1.8, PHOSPHO1 block 2.3, aDG glyco act 0.3, APOBEC3G inh -9.0 and rCAG binder -1.2.
CCCCc1cc(=O)oc2c(C)c(OCC(=O)N3CCC(C(=O)O)(c4ccccc4)CC3)ccc12 was read as ALR inh -1.1, A3A deaminase -0.5, PHOSPHO1 block 23.9, aDG glyco act 0.0, APOBEC3G inh -6.0, rCAG binder 39.8*, rCAG binder conf 51.8* and dCAG dye counter 12.9*.
`COc1cc2c(c(OC)c1)[C@H](/C=C/c1ccccc1)[C@@H]([C@H](O)CO)OC2` gave rCAG binder 4.3.
Cc1ccc(S(=O)(=O)N2[C@@H](c3cccc(Cl)c3)C(C(=O)O)=CC[C@H]2c2cccs2)cc1 was read as ALR inh 6.1, A3A deaminase -1.9, aDG glyco act 0.2, APOBEC3G inh -8.0, rCAG binder 58.3*, rCAG binder conf 50.5* and dCAG dye counter 15.0*.
For C=C(C)Cn1c(SCC(=O)N/N=C(\C)c2ccc([N+](=O)[O-])cc2)nnc1-c1ccc(Br)cc1 the results were rCAG binder 5.5.
`CCCN1CCS(=O)(=O)N(Cc2cn(Cc3ccc(Cl)cc3)nn2)C(C(=O)OC)C1` (configuration not stated) gave rCAG binder -2.8.
`CCc1ccc([C@@H]2CC=C(C(=O)O)[C@H](c3ccc(C(C)(C)C)cc3)N2S(=O)(=O)c2ccc(C)cc2)cc1` gave A3A deaminase -6.2, aDG glyco act -0.1, APOBEC3G inh -8.0, rCAG binder 91.7*, rCAG binder conf 85.4* and dCAG dye counter 52.9*.
`COc1ccccc1C(=O)NC1CCCCN(Cc2ccc(OC(F)(F)F)cc2)C1=O` (configuration not stated) gave rCAG binder 0.7.
COc1ccc(-c2noc(C3CCCN(C(=O)Nc4ccc(C)c(F)c4)C3)n2)cc1 (configuration not stated) was read as rCAG binder 5.2.

Screens as filed in PubChem.
